Data from PubChem BioAssay (NCI).
This is part of a sample that, as a whole, favours compounds with a hit. Of some 83,000 tested, about 20% had one in any assay.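 Activity criterion: percent growth below 10, measured after cells in 96-well plates were exposed to a single compound concentration for 48 hours.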 Values without a mark were called inactive. Calls of active or inactive are those of the source.

Tested on: PC-3 prostate
Test: NCI-60 one-dose screen, 48 h (100 = growth as untreated, 0 = no growth, -100 = all killed)
Details: 10 µM unless noted
Protocol: Growth inhibition of the PC-3 human tumor cell line is measured as a screen for anti-cancer activity. Cells are grown in 96 well plates and exposed to the test compound for 48 hours. Compounds are tested at a single concentration, which is 10^-5 M for most compounds. The reported endpoint is percent growth (GI% or GIPRCNT), where numbers from 0 - 100% represent growth inhibition, and numbers from -100% - 0 represent cell death. For example, a value of 40 represents 60% growth inhibition. A value of 0 means no net growth occurred over the course of the experiment. A value of -40 indicates 40% of cells at the beginning of the experiment died by the end of the experiment. A value of -100 means all cells are dead at the end of the experiment.
NCI-60 Human Tumor Cell Lines Screen was performed using the standard one-dose NCI protocol, which is described in more detail at https://dtp.cancer.gov/discovery_development/nci-60/default.htm.
Compounds with GIPRCNT values below 10 were considered active. Activity score was based on GIPRCNT using the following formula: […]
Score is 0 for GIPRCNT values of 100 or above, 50 for GIPRCNT values of 0, and 100 for GIPRCNT values of -100.

| Structure (SMILES) | growth |
| --- | --- |
| COC(=O)CCCCN=Cc1c(O)c(O)c(C(C)C)c2cc(C)c(-c3c(C)cc4c(C(C)C)c(O)c(O)c(C=NCCCCC(=O)OC)c4c3O)c(O)c12 | 12.1% |
| COc1ccc(/C=C(\C#N)c2ccc([N+](=O)[O-])cc2)c2ccccc12 | 62.5% |
| CCn1cc(C2NC(=O)c3cc(F)ccc3N2)c2cccc(Cl)c21 (stereo not given) | 22.3% |
| COc1ccc(OC)c(C(=O)c2oc3ccc(Br)cc3c2N)c1 | -1.02% (active) |
| Cc1oc2nc[nH]c(=O)c2c1C(=O)/C=C/c1ccc(Cl)cc1 | 34.2% |
| COc1cc2nc(N3CCC[C@@H](NC4=CC(=O)c5ccccc5C4=O)C3)nc(N)c2cc1OC | 23% |
| COc1ccc(C2CC(c3cccs3)=NN2c2ccc(S(=O)(=O)NC(=O)Nc3ccc(C)cc3)cc2)cc1 (stereo not given) | 86.3% |
| CCN(Cc1ccc(CN(CC)C(=O)C(Br)Br)cc1)C(=O)C(Br)Br | 41.3% |
| CC(C)C[C@H](NC(=O)Cn1ccc(NCc2ccccc2)cc1=O)B(O)O | 49.2% |
| O=C(CC(O)c1ccncc1)c1ccccc1 (stereo not given) | -17.2% (active) |
| COc1cc(C(=O)CCCl)ccc1O | 95% |
| COc1cc(NC(=O)CCl)ccc(=O)c1 | 74.6% |
| NC(=O)NNC(=O)c1ccccc1 | 96.5% |
| O=C(O)c1ccc(-n2c(=O)c3ccccc3c3ccccc3c2=O)cc1 | 98.9% |
| O=S(=O)(NCCCNc1nccc(-c2c(-c3ccc(F)c(O)c3)nc3sccn23)n1)c1ccc(Cl)cc1 | 58.7% |
| Cc1ccc2c(c1)C(C)Cc1c(N(C)C)ncnc1N2C (stereo not given) | 32.8% |
| Cc1ccc(S(=O)(=O)NCCCNc2nccc(-c3c(-c4ccccc4)nc4sccn34)n2)cc1 | 30.9% |
| Cc1ccc2c(c1)C(=O)C(c1c(-c3[nH]c(=O)c4ccc(C)cc4c3O)c(O)c3ccccc3c1O)=NC2=O | 2.45% (active) |
| CCOC(=O)c1ccccc1NC(c1ccccc1)c1ccc2cccnc2c1O (stereo not given) | 25.4% |
| COc1cc(C(=O)N2CCN(C(=O)c3ccco3)CC2)c(N)cc1OCc1ccccc1 | 98.5% |

| Structure (SMILES) | growth |
| --- | --- |
| O=C1Nc2ccc(Br)cc2C1=N/C=c1\[nH]c(=O)/c(=C/c2ccc(Cl)cc2)s1 | 92% |
| CCN1C(=O)N(CC)C2Nn3c(s/c(=C4\C(=O)N(C5CCCC5)c5ccccc54)c3=O)=NC21 (stereo not given) | 46.5% |
| COc1c(NC[C@H]2OC(O)[C@H](O)[C@@H](O)[C@@H]2O)c(=O)c1=O (stereo not given in full) | 92.7% |
| COc1cc(OC)c(C(=O)/C=C/c2cccc(C(F)(F)F)c2)c(OC)c1 | 41.9% |
| CCC(=O)Nc1ccccc1C#C/C=C\C#Cc1ccccc1SC | 51.9% |
| COc1ncc(-c2ccc3ncnc(Nc4cccc(Cl)c4)c3c2)cc1NS(=O)(=O)C1CC1 | 24.4% |
| C=C1C(=O)O[C@H]2[C@H]1CC/C(Cn1cc(-c3ccccc3C(F)(F)F)nn1)=C\CC[C@@]1(C)O[C@@H]21 | -31.1% (active) |
| CN=S(=O)(NC(=O)c1ccc(Cl)cc1Cl)c1ccc(Br)s1 (stereo not given) | 79.2% |
| COc1ccc(C2CC(c3cccs3)=NN2c2ccc(S(=O)(=O)NC(=O)NCc3cccc(OC)c3)cc2)cc1 (stereo not given) | 96.3% |
| CC(=O)Nc1ccc2c(c1)/C(=C\C=C/c1ccc([N+](C)(C)C)cc1)c1ccccc1-2 | 68.4% |
| C=C1C(=O)O[C@H]2[C@H]1CC/C(COC(=O)NCCc1ccc(Br)cc1)=C\CC[C@@]1(C)O[C@@H]21 | 36.4% |
| COC1=CC(c2ccc[nH]2)=N/C1=C\c1[nH]c(C)c(CCCn2cc(CCCCCCCCC[C@@H]3Cc4cc(O)ccc4C4CC[C@]5(C)[C@@H](O)CC[C@H]5C43)nn2)c1C (stereo not given in full) | 45% |
| O=C(Cc1c(F)cccc1Cl)Nc1ccc(S(=O)(=O)Nc2ncccn2)cc1 | 100% |
| COc1ccc(Cn2c(SC)nc(=O)n(Cc3ccc(Cl)cc3)c2=O)cc1 | 90.1% |
| O=c1cc(C2NCCc3c2[nH]c2ccccc32)c2c(ccc3ccccc32)o1 (stereo not given) | 56% |
| COc1cccc(/C=C/C(=O)c2sc(Nc3ccc(O)cc3)nc2C)c1 | 85.9% |
| COc1ccc(C(=O)/C=C/c2cccc([N+](=O)[O-])c2)c(OC)c1 | 33.3% |
| COc1cc(NC(=O)CSc2nc3ccc(C)cc3c(=O)n2-c2ccccc2)cc(OC)c1OC | 82% |
| O=C1c2ccccc2C(=O)c2c1oc1oc3c(c(=O)c21)c(=O)n(-c1ccccc1)c1ccccc31 | 34.2% |
| Nc1c(C(=O)Nc2cccc([N+](=O)[O-])c2)sc2nc3c(cc12)C(O)CCC3 (stereo not given) | 57.2% |
